ALOX12 inh = blocks human arachidonate 12S-lipoxygenase. P18054. purified 12hLO, xylenol orange hydroperoxide absorbance. Potency, µM (doses to about 108 µM), usual class: inhibitors. hit rate 1.1% among 580,000
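Hydroperoxide product was detected by ferrous iron/xylenol orange as the 573 to 405 nm absorbance ratio. Arachidonic acid at 40 uM (final) was turned over for 30 min at room temperature by 150 nM human 12hLO, pH 7.0 Hepes buffer, after 15 min compound preincubation.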
Vif-A3G inh = blocks the Vif interaction with human APOBEC3G; Q9HC16; HeLa A3G-eYFP + Vif (tagged APOBEC3G with the HIV-1 protein that degrades it), YFP fluorescence, overnight; Potency, µM (top dose mostly 46.1 µM), most hits filed as inhibitors; hit rate 0.076% among 410,000; AID 602310; note: nearly all actives have a fitted effect of over 60% in size
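Read-out is eYFP fluorescence (Ex 488/Em 500-530) from Vif-expressing HeLa A3G-eYFP cells; more signal means A3G escaped Vif-mediated degradation. Cells plated overnight, compound pinned in, incubated overnight at 37 deg C.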
GRP78 ERSR act = induces the endoplasmic reticulum stress response in human glioma cells; hit rate 0.02% among 420,000; U87-MG GRP78 promoter luciferase reporter, 16 h; AID 602332; Potency, µM, usual class: activators; note: series mostly up to about 76 µM; nearly all actives have a fitted effect of over 35% in size
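Stably transfected U87-MG glioma cells carrying a GRP78-based luciferase sensor; 16 h compound incubation. Luminescence end-point read 10 min after Bright-Glo addition at room temperature.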
Vif-A3F inh = blocks the Vif interaction with APOBEC3F. hit rate 0.2% among 390,000. HeLa A3F-eYFP + Vif (tagged APOBEC3F with the HIV-1 protein that degrades it), YFP fluorescence increase. Potency, µM (highest dose often 46.1 µM). AID 602313; note: nearly all actives have a fitted effect of over 65% in size
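HeLa cells stably expressing A3F-eYFP plus Vif, plated and incubated overnight at 37 deg C, then exposed to compounds overnight at 37 deg C. Blocked degradation read as raised yellow fluorescence (Ex 488/Em 500-530).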
TRPML1 inh = inhibitors of human TRPML1 channel. TRPML1-inducible cells, Ca2+ dye fluorescence, FDSS; hits give low values; inhibition of EC80 agonist-evoked calcium signal. activity change, negative = inhibition, % (no concentration beside the values). hit rate 0.02% among 390,000. AID 624415; in the data active = activity change below about -50%; inconclusive = between about -30% and that limit;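 note: stimulus is agonist 54-4 at its EC80 concentration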
Target sequence (Q9GZU1 whole entry, looked up): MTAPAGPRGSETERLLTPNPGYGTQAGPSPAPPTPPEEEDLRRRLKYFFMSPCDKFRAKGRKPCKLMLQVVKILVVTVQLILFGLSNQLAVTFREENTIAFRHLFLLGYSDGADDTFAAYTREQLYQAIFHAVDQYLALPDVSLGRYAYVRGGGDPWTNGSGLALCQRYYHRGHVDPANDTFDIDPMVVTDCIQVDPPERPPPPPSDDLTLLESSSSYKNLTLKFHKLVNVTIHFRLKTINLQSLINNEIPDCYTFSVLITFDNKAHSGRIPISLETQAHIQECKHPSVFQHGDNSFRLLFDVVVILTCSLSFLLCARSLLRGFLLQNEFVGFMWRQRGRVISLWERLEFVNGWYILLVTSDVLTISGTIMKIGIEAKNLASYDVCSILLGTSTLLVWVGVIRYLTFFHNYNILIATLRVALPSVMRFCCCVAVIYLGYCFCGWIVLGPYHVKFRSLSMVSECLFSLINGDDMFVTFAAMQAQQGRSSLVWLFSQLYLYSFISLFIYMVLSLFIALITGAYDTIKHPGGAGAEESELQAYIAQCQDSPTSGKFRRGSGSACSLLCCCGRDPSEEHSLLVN
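Calcium fluorescence in TRPML1-DL cells induced overnight with Tet: a 110 s read after compound pin addition, then a 110 s antagonist read after challenge with 54-4 at 4 uM final (EC80).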
TRPML1 ag = activates the human TRPML1 channel | Q9GZU1 | TRPML1-expressing cells, Ca2+ dye fluorescence, FDSS | activation, % (no concentration beside the values) | hit rate 0.12% among 410,000; in the data active = activation above about 50%; inconclusive = mostly about 30% to 49%
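In this qHTS format, compounds were pin-transferred onto Ca8-dye-loaded TRPML1-DL cells induced with Tet overnight, and intracellular Ca2+ fluorescence was recorded kinetically for 110 s after a 10 s baseline. A subsequent 4uM final 54-4 (EC80) addition followed by a second 110 s read served as the antagonist phase.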
Each line names hits and unclear results; the compound was inactive in the other large screens; ! = not active in a repeat. Compounds with a hit are over-represented: about 1.3% of the library has one in this group of screens. Unless noted, calls come from the whole dose curve; as a rule, active = well fitted curve in the direction sought with a large enough effect; inconclusive = small, poorly fitted or top-dose-only effect, or another doubt; inactive = no such curve, though single readings can be large; an effect the other way counts as inactive or inconclusive.

CCCCCOc1ccc(C(N)C(=O)OCC)cc1 (stereo not drawn)	ALOX12 inh 20µM (no result: Vif-A3G inh, GRP78 ERSR act, Vif-A3F inh, TRPML1 inh, TRPML1 ag)
O=C(O)c1cccc(N/N=C/c2ccc(F)c(F)c2)c1	ALOX12 inh inconclusive
CC(=O)NC1(C)CCN(Cc2ccccc2-c2ccc3ccccc3c2)C1 (stereo not drawn)	ALOX12 inh 32µM (no result: Vif-A3G inh, GRP78 ERSR act, Vif-A3F inh, TRPML1 inh, TRPML1 ag)
CCn1c(=O)c2c(n3c(=S)[nH]nc13)-c1ccccc1CC21CCCCC1	ALOX12 inh 14µM, Vif-A3F inh inconclusive
COC(=O)C(c1ccccc1)C(C(=O)OC)c1ccccc1 (stereo not drawn)	none
O=C(CN1C(=O)CCC1=O)Nc1ccc(Br)cc1	ALOX12 inh 44.7µM
CCCCn1c(=O)[nH]c(=O)c2c1nc(-c1ccsc1)n2Cc1ccccc1	none
C#CCN(CC)CC(=O)NCc1cccs1	none (no result: Vif-A3G inh, GRP78 ERSR act, Vif-A3F inh, TRPML1 inh, TRPML1 ag)
Cc1cccc(Nc2nnc(SC/C(O)=C(\C#N)c3nc4ccccc4[nH]3)s2)c1	ALOX12 inh inconclusive, Vif-A3F inh 22µM
Cc1nc2cc(NC(=O)c3cc(Cl)cc(Cl)c3)ccc2o1	none (no result: Vif-A3G inh, GRP78 ERSR act, Vif-A3F inh, TRPML1 inh, TRPML1 ag)
O=c1cc(-c2cccs2)oc2ccc(Cl)cc12	Vif-A3F inh inconclusive
S=C(NCc1ccco1)N/N=C/c1ccc(Cl)cc1	ALOX12 inh 44.7µM
O=C(O)c1ccccc1CC(CCc1ccccc1)C(=O)O (stereo not drawn)	ALOX12 inh 28µM
O=C(NC(=S)NCc1ccco1)c1ccc(Br)cc1	ALOX12 inh 16µM
CCCCOc1ccc(C(=O)N(Cc2ccco2)Cc2ccco2)cc1	ALOX12 inh 17.8µM, TRPML1 inh inconclusive
CCCCn1c(=O)[nH]c(=O)c2c1nc(-c1ccc(OC)cc1)n2C	none (no result: Vif-A3G inh, GRP78 ERSR act, Vif-A3F inh, TRPML1 inh, TRPML1 ag)
CC(O)CNCc1ccc(-c2cccc(C(F)(F)F)c2)o1 (stereo not drawn)	none (no result: Vif-A3G inh, GRP78 ERSR act, Vif-A3F inh, TRPML1 inh, TRPML1 ag)
COc1ccc2c(C)c(CC(=O)Nc3ccc(Cn4cncn4)cc3)c(=O)oc2c1	none (no result: Vif-A3G inh, GRP78 ERSR act, Vif-A3F inh, TRPML1 inh, TRPML1 ag)
CCOC(=O)N1CCC(N2CCN(c3cc(C)ccc3C)CC2)CC1	ALOX12 inh 6.3µM
C=C1CCN(C(CC(C)C)C(=O)OC)S(=O)(=O)c2ccccc21 (stereo not drawn)	none
Cn1c(N)c(-c2ccccc2)c2ccc([N+](=O)[O-])cc2c1=O	ALOX12 inh inconclusive, Vif-A3G inh 8.9µM, Vif-A3F inh inconclusive, TRPML1 ag 83
CCC/C=N/Nc1nc2ccccc2s1	ALOX12 inh 40µM
Cc1c(O)ccc2c(COC(=O)c3nn(C(C)C)c(=O)c4ccccc34)cc(=O)oc12	none (no result: Vif-A3G inh, GRP78 ERSR act, Vif-A3F inh, TRPML1 inh, TRPML1 ag)
CCOc1ccc(C(=S)NC2CCCCC2)cc1OCC	ALOX12 inh 35.5µM
Fc1cccc(/C=N/Nc2ccc(Cl)c(Cl)c2)c1	ALOX12 inh 5.01µM (no result: Vif-A3G inh, GRP78 ERSR act, Vif-A3F inh, TRPML1 inh, TRPML1 ag)
CC(=O)NC1(C)CCCN(Cc2cccc(-c3ccc4c(ccn4C)c3)c2)C1 (stereo not drawn)	ALOX12 inh 35µM (no result: Vif-A3G inh, GRP78 ERSR act, Vif-A3F inh, TRPML1 inh, TRPML1 ag)
Cc1c(C(=O)OC/C(O)=C(\C#N)c2nc3ccccc3[nH]2)oc2ccccc12	Vif-A3G inh inconclusive, Vif-A3F inh 22µM
O=C(/C(Cl)=C/Nc1ccccn1)C(F)(F)F	none (no result: Vif-A3G inh, GRP78 ERSR act, Vif-A3F inh, TRPML1 inh, TRPML1 ag)
CC(C)C(C)NC(=O)CCC(=O)c1ccc2c(c1)CCCC2 (stereo not drawn)	none (no result: Vif-A3G inh, GRP78 ERSR act, Vif-A3F inh, TRPML1 inh, TRPML1 ag)
O=c1c(N2CCc3ccccc3C2)csc2ccc(Br)cc12	ALOX12 inh 40µM, Vif-A3F inh inconclusive
CCOC(=O)c1ccc(N2CCN(c3cc(C)ccc3C)CC2)c(N)c1	none
Cc1ccccc1-c1nnn(CC(=O)N2N=C(c3cccs3)CC2c2cccs2)n1 (stereo not drawn)	none (no result: Vif-A3G inh, GRP78 ERSR act, Vif-A3F inh, TRPML1 inh, TRPML1 ag)
COc1ccc(C(CC(=O)c2ccc3c(c2)OCO3)C(=O)O)cc1OC (stereo not drawn)	none
COc1ccc(OC)c(CN2CCCn3nc(C)c(-c4cccnc4N4CCOCC4)c32)c1	none (no result: Vif-A3G inh, GRP78 ERSR act, Vif-A3F inh, TRPML1 inh, TRPML1 ag)
O=c1c(O)c(-c2cccs2)oc2ccc(Cl)cc12	ALOX12 inh inconclusive, Vif-A3G inh inconclusive, Vif-A3F inh inconclusive, TRPML1 ag 59
CC(C)OCCCn1c(-c2ccc(Br)cc2)c[nH]c1=S	ALOX12 inh 45µM, Vif-A3F inh inconclusive
COC(=O)[C@@H](c1ccccc1)N(C)S(=O)(=O)c1cccc(S(=O)(=O)N(C)[C@@H](C(=O)OC)c2ccccc2)c1	TRPML1 ag 74
Cc1cc(SCc2ccc(Cl)cc2)nc2ccccc12	none (no result: Vif-A3G inh, GRP78 ERSR act, Vif-A3F inh, TRPML1 inh, TRPML1 ag)
CC(=O)Nc1ccccc1-c1c(C)nn2c1N(CCCc1ccccc1)CCC2	ALOX12 inh 16µM (no result: Vif-A3G inh, GRP78 ERSR act, Vif-A3F inh, TRPML1 inh, TRPML1 ag)
O=C(O)Cc1ccccc1C(=O)O	none
COc1ccc2cnn(CC(=O)Nc3ccc(Cl)cc3Cl)c(=O)c2c1OC	none (no result: Vif-A3G inh, GRP78 ERSR act, Vif-A3F inh, TRPML1 inh, TRPML1 ag)
CC(=O)/C(N=Nc1cc(C)ccc1O)=C(\C)O	ALOX12 inh inconclusive, Vif-A3G inh inconclusive, Vif-A3F inh 25µM
CCOc1ccc2nc(NC(=O)c3nc(SC)ncc3Cl)sc2c1	none

Bioassay records as filed in PubChem BioAssay.
